# Test results reported in PubChem BioAssay AID1851 (National Center for Advancing Translational Sciences (NCATS), 2009).
# Among all 16,000 compounds or so, about 2,600 (16%) were called active. Roughly 20% stayed inconclusive and do not appear here. Calls come from the whole dose curve; as a rule, active = well fitted curve in the direction sought with a large enough effect; inconclusive = small, poorly fitted or top-dose-only effect, or effect the other way; inactive = no such curve, though single readings can be large or run the other way. The list is a sample of the results.
# Target: Cytochrome P450 2D6 (Homo sapiens) (UniProt P10635)
# Sequence (P10635 whole entry, looked up): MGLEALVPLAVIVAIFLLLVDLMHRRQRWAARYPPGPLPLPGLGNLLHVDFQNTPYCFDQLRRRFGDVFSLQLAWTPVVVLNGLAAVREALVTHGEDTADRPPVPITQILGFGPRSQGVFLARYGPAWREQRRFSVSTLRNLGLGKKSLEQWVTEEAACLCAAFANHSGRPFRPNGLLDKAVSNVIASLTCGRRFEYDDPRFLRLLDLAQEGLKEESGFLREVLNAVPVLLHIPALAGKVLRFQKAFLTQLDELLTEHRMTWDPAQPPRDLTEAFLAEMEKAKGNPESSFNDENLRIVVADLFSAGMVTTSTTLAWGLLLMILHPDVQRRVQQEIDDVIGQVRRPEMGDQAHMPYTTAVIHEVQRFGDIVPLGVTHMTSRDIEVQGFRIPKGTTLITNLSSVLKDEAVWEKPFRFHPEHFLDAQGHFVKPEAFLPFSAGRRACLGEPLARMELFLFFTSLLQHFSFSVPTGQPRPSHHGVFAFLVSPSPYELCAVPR
# Test: Cytochrome panel assay with activity outcomes
# Details: recombinant CYP, pro-luciferin dealkylation, luminescence, p450-cyp2d6; series mostly up to 57.1 µM; activity, negative = inhibition: at the top concentration
# % is set by controls: 0 for no effect and ±100 for the full control effect.
SMILES,"activity, negative = inhibition",AC50
Cc1cccc(NC(=O)c2cc(=O)c3ccccc3o2)n1,-8.7% (inactive),
CC(=O)Nc1ccc(NCN2C(=O)C3C4CCC(C4)C3C2=O)cc1 (stereo unspecified),19.6% (inactive),
COC(=O)N1CCC2(CCCN(C(=O)Nc3cccc(F)c3)C2)CC1,8.79% (inactive),
Cc1ccc(C(=O)NC(=S)Nc2ccc(S(=O)(=O)N3CCN(C)CC3)cc2)cc1,-15.3% (inactive),
COc1ccccc1NC(=S)NC(=O)c1ccc(-c2ccc(Cl)cc2)o1,10.4% (inactive),
O=C(Nc1ccc(-c2cc3ccccc3oc2=O)c(Cl)c1)c1cccnc1,7.04% (inactive),
CO[C@@H]1COC(=O)[C@H]2CCCN2C(=O)[C@@H](C)COC(=O)C/C=C\[C@H]1C,-1.92% [at 11.4 µM] (inactive),
O=C(O)CNC(=O)[C@@H](CS)Cc1ccccc1,-0.986% [at 25.6 µM] (inactive),
CC(=O)NN1C(=O)c2ccc(Oc3ccc([N+](=O)[O-])cc3)cc2C1=O,-5.87% (inactive),
CCN(CC)CCNc1ccc(CO)c2sc3ccccc3c(=O)c12,,5.01 µM (active)
O=C(c1ccco1)N1CCC2(CC1)CN(c1ccc(-c3ccccc3)cc1)C2,-3.41% (inactive),
Cc1ccc(C(=O)NC(=S)Nc2cc(C(F)(F)F)ccc2Cl)cc1,-4.63% (inactive),
CC(/C=N/n1c(-c2cccnc2)n[nH]c1=S)=C\c1ccccc1,,7.08 µM (active)
Cn1cccc1C(=O)N1CCC2(CC1)CCN(c1ccccc1)CC2,9.63% (inactive),
C=C1CC[C@H](O)C/C1=C/C=C1\CCC[C@]2(C)[C@H]1CC[C@H]2[C@@H](C)/C=C\[C@@H](C)C(C)C,1.8% [at 25.6 µM] (inactive),
COCCn1c(=O)c(-c2cc(F)cc(F)c2)nc2cnc(OC)nc21,2.08% (inactive),
O=C(N/N=C/c1ccc(Cl)cc1Cl)Nc1ccccc1,11% (inactive),
COc1ccc(-n2c(=O)cnc3cnc(Oc4ccccc4)nc32)cc1,-3.04% (inactive),
CCCCc1c(O)nc(SCCN(C)C)n(-c2ccccc2)c1=O,-18.2% (inactive),
CCCC(=O)Nc1nnc(Cc2ccccc2)s1,17.3% (inactive),
CCN(Cc1ccccc1)Cc1cccc([N+](=O)[O-])c1,,0.794 µM (active)
COc1ccc(Cl)cc1NC(=O)NCCCl,10.6% (inactive),
c1ccc(-c2ccc3c(c2)c2c4n3CCN=C4CCC2)cc1,-14.4% (inactive),
CCNc1ncc2nc(C)c(=O)n(Cc3cccs3)c2n1,-10.2% (inactive),
C/C(=C\c1ccc(Cl)cc1)C(C)(C)C(=O)O,6.46% [at 11.4 µM] (inactive),
COc1cccc(-c2nc(NCc3cccs3)c3ccccc3n2)c1,,12.6 µM (active)

SMILES,"activity, negative = inhibition",AC50
COc1ccc(N2CCN(S(=O)(=O)c3ccc4c(c3)CCCC4)CC2)c([N+](=O)[O-])c1,-12.9% (inactive),
CN(CCc1ccccn1)Cc1ccc(Cl)cc1Cl,,0.355 µM (active)
COC(=O)N1CCC2(CCCN(C(c3ccccc3)c3ccccc3)C2)CC1,,10 µM (active)
COc1cccc(-c2ccc3ncnc(N(C)C)c3c2)c1,,10 µM (active)
COCC(=O)N1CCC[C@@]2(CCN(C(=O)Nc3cccc(F)c3)C2)C1,-0.151% (inactive),
C[C@H]1C[C@@H]2[C@H]3CCC4=CC(=O)C=C[C@@]4(C)[C@@]3(Cl)[C@@H](O)C[C@]2(C)[C@]1(OC(=O)c1ccco1)C(=O)CCl,,3.98 µM (active)
CCCCOC1(c2ccccc2)OC(=O)c2ccccc21 (stereo unspecified),-1.34% (inactive),
O=C(O)c1ccc(Sc2nnnn2-c2ccccc2)c([N+](=O)[O-])c1,-11.6% (inactive),
O=c1c(-c2cccs2)nc2cnc(Oc3cccc(Cl)c3)nc2n1C[C@H]1CCCO1,4.62% (inactive),
CCCC/C=C/C(NC(=O)c1ccc(-c2ccccc2)cc1)c1ccccc1 (stereo unspecified),-4.24% (inactive),
CCN(C1CCCCC1)S(=O)(=O)c1ccc(S(=O)(=O)NCc2ccncc2)cc1,,7.94 µM (active)
COc1ccc(/C=N/NC(=O)CCCC(=O)NC2CCCCC2)cc1,16.3% (inactive),
CN(C)C(=O)c1ccc(-c2ccc3ncnc(NCCN4CCOCC4)c3c2)cc1,-3.71% (inactive),
C[C@H]1CC[C@H]2C(=O)N3[C@H](c4ccc(Br)cc4)[C@@H](C)CC[C@H]3C(=O)N2[C@@H]1c1ccc(Br)cc1,-7.03% [at 11.4 µM] (inactive),
Clc1ccc2c(c1)C1=C(C(c3ccncc3)O2)C(c2ccc(Br)cc2)n2ncnc2N1 (stereo unspecified),-28.8% (inactive),
CC(=O)/C=C/c1ccc2ccccc2n1,-25.2% (inactive),
COc1ccc(-n2c(=O)c(-c3ccc(Cl)cc3)nc3cnc(N4CCOCC4)nc32)cc1,-14.9% (inactive),
COc1ccc(-c2nc3cnc(Nc4ccccc4)nc3n(CCC#N)c2=O)cc1,6.64% (inactive),
Clc1ccccc1-c1cc(NCCN2CCOCC2)ncn1,-17% (inactive),
Cc1ccccc1Oc1ccc(-c2nc(N)nc(N)n2)cc1,-15.2% (inactive),
CC(=O)OC[C@H]1O[C@@H](O/N=C\[C@@H](C)[C@H](OCc2ccccc2)C(C)C)[C@H](OC(C)=O)[C@@H](OC(C)=O)[C@H]1OC(C)=O,,3.98 µM (active)
O=C(O)c1ccccc1N/N=C\c1ccnc2ccccc12,-29.2% (inactive),
CCc1nn(C)c(-c2n[nH]c(=S)n2N)c1Cl,-3.2% (inactive),
COc1ccccc1C1=NOC(COC(=O)c2ccc3ccccc3n2)C1 (stereo unspecified),-15.5% (inactive),
CC(=O)Nc1ccc(S(=O)(=O)NCCc2ccc(F)cc2)cc1,,15.8 µM (active)
COC(=O)[C@H]1C[C@@H]1[C@H](NC(=O)c1cnccn1)c1ccccc1,-5.05% (inactive),

SMILES,"activity, negative = inhibition",AC50
COC(=O)N1CCC2(CC1)CN(C(=O)Nc1ccccc1)C2,-7.42% (inactive),
Cn1c(CN2CCOCC2)nnc1SCc1ccccc1,,inactive
COc1ccc(CCNC(=O)C2CCN(S(=O)(=O)N3CC(C)CC(C)C3)CC2)cc1OC (stereo unspecified),0.862% (inactive),
COc1cccc(-c2nccc(NCc3ccccc3)n2)c1,,1 µM (active)
O=C(CCc1ccccc1)NNC(=O)C1CCCCC1,-6.85% (inactive),
Cc1ccc(Oc2cc(N3CCOCC3)nc(-c3ccccc3)n2)cc1,-11.2% (inactive),
Cc1ccccc1Oc1ncnc2sccc12,17.8% (inactive),
Cc1onc(C(=O)/C=C/N(C)C)c1C(=O)Nc1nccs1,-1.61% (inactive),
CCSc1nnc(-c2ccc(Cl)cc2)c2ccccc12,-23% (inactive),
CC(=O)c1cc2c(cc1NC(=O)CCCC(=O)O)OCO2,4.35% (inactive),
Cn1cccc1C(=O)N1CCC2(CCN(Cc3nccs3)CC2)CC1,-10% (inactive),
Cn1c(=O)c2c(nc(N/N=C\c3ccccc3C(=O)O)n2C)n(C)c1=O,5.12% [at 11.4 µM] (inactive),
COc1ccc(O[C@H]2C=C[C@@H](c3ccccc3)O[C@@H]2CO/N=C(\C)CCN2CCCc3nc(C)c(C)cc32)cc1,,3.16 µM (active)
O=C(OCc1nc2ccccc2s1)c1ccc(Br)s1,-15.7% (inactive),
Cc1ccc(CNC(=O)C2CCCN2C(=O)NCc2ccccc2)cc1 (stereo unspecified),-6.14% (inactive),
C#CCCCO/N=C1/C[C@@H](O)[C@@H](O)[C@@H]2[C@@H]3C(=O)N(C[C@@H]4CCCO4)C(=O)[C@H]3CC[C@H]12,-7.06% [at 11.4 µM] (inactive),
CC(C)(C)N1C(=O)[C@H]2[C@H]3[C@H](O)[C@H](O)C/C(=N/NC(=O)OCc4ccccc4)[C@@H]3CC[C@@H]2C1=O,-18.8% [at 11.4 µM] (inactive),
Cc1onc(-c2c(F)cccc2Cl)c1C(=O)N[C@@H]1C(=O)N2[C@H]1SC(C)(C)[C@H]2C(=O)O,16.2% [at 11.4 µM] (inactive),
Cc1cccc(NC(=O)c2cccc(N3C(=O)C4C5CCC(C5)C4C3=O)c2)c1C (stereo unspecified),4.27% (inactive),
CNC(=S)N1N=C(c2ccc(OC)cc2)CC1c1ccc(N(C)C)cc1 (stereo unspecified),-18.3% (inactive),
Cn1c(=O)c(-c2ccccc2)nc2cnc(Oc3ccccc3)nc21,-7.05% (inactive),
CCOC(=O)c1cc(C#N)c(Oc2ccccc2OC)nc1-c1ccccc1,0.22% (inactive),
COCc1nnc(NC(=O)c2ccc(S(=O)(=O)N3CCCCCC3)cc2)o1,13.5% (inactive),
C/C(CCN1CCc2nc(-c3ccccc3)c(-c3ccccc3)cc2C1)=N\OC[C@@H](C)[C@H](OCc1ccccc1)C(C)C,13.5% [at 11.4 µM] (inactive),
C=CCNC(=S)N1CCN(c2ncc3c(=O)c(C(=O)O)cn(CC)c3n2)CC1,-0.755% (inactive),
CCCCNC(=S)NNC(=O)CCn1nc(C)c(Br)c1C,-1.01% (inactive),

SMILES,"activity, negative = inhibition",AC50
COC(=O)c1sccc1-c1ccc(C(=O)Nc2cccc(Cl)c2)o1,,15.8 µM (active)
CCCC1(C(=O)OC)C=C2C(=C(C)C(=O)C2C)CN1 (stereo unspecified),1.18% (inactive),
CCOC(=O)N/N=C/c1ccc(C)o1,1.51% (inactive),
COCCn1c(=O)c(CCc2ccccc2)nc2cnc(OC)nc21,-5.74% (inactive),
COc1ccc(Oc2nc(C)cc(C)c2S(C)(=O)=O)cc1,-6.85% (inactive),
COc1ccc(-c2cc(C3CCN(c4ccc(C(C)=O)cc4[N+](=O)[O-])CC3)[nH]n2)cc1,-6.96% (inactive),
Cc1[nH]nc(-c2ccc(OCc3cnn(-c4ccccc4)c3)cc2O)c1Oc1ccc(F)cc1,,7.08 µM (active)
O=C(c1cccc(F)c1)N1CCC2(CC1)CCN(c1ccncc1)CC2,,20 µM (active)
Cc1cc(C(=O)O)c(=O)[nH]c1C,15.7% (inactive),
CN(C)Cc1ccccc1-c1nc(NC2CC2)c2ccccc2n1,,3.98 µM (active)
Cc1ccc(OCC(=O)Nc2ccccc2-c2ccccc2)cc1,-16.6% (inactive),
Cc1cccc(C2NC(=O)c3c(sc(C)c3C)N2)c1O (stereo unspecified),-12.8% (inactive),
COc1ccc(Oc2ncc3nc(-c4ccc(F)cc4)c(=O)n(Cc4cccs4)c3n2)cc1,-1.7% (inactive),
Cc1ccccc1C(C(=O)NCc1ccccc1)N(Cc1ccco1)C(=O)c1ccccn1 (stereo unspecified),-16.9% (inactive),
COc1ccc(O[C@H]2C=C[C@@H](c3ccccc3)O[C@H]2COC(=O)CC/C(C)=N\O[C@@H](C)c2cc(-c3c(C)cc(C)cc3C)no2)cc1,-7.29% [at 11.4 µM] (inactive),
CCC(c1nnnn1CC1CCCO1)N(CCN1CCOCC1)Cc1cc2cc(C)ccc2[nH]c1=O (stereo unspecified),-8.76% (inactive),
CNC(=O)NC(=S)NC(=O)c1ccc(OC)cc1,-4.2% (inactive),
NCCSC[C@H](N)C(=O)O,-2.62% [at 11.4 µM] (inactive),
CCOc1ccc(C(=O)Nc2cccc(-c3nc4cccnc4o3)c2)cc1Cl,-14.5% (inactive),
N#CCCn1c(=O)c(CCc2ccccc2)nc2cnc(OCc3ccccc3)nc21,-3.72% (inactive),
N[C@@H](CSCc1ccccc1)C(=O)O,-7.04% [at 11.4 µM] (inactive),
Cc1nn(C)cc1C(=O)NNC(=S)Nc1ccccc1,-1.67% (inactive),
C[C@H](C(=O)c1ccccc1)[C@@H](c1ccccc1)N1CCOCC1,-5.64% [at 11.4 µM] (inactive),
